# Experimental data taken from PubChem BioAssay AID1159580 (chemical genetic matrix, 2015).
# Screen size: about 5,500 compounds; about 2,000 (36%) were called active. About 18% were inconclusive and are not listed. This is one part of the list. A number with no mark means an inactive call. Rule as the data show it: active = normalized growth mostly below about 0.91 (no sharp cut-off); inconclusive = no clear call, values can overlap the other calls; inactive = mostly above about 0.92.
# Assay: chemical genetic growth profiling, strain panel (AID 1159580);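 also: tested at 20 µM; growth read once vehicle control cultures reached saturation at 30 °C; 1 = growth at the plate median or of vehicle wells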
# Conditions: growth OD
compound,measurement,setting,value
COc1cc2ccc(=O)oc2c2ccoc12,normalized growth,"S. cerevisiae deletion strains, locus YJR066W, strain TOR1, stronger effect = lower value",0.965
same,normalized growth,"S. cerevisiae deletion strains, locus YKL009W, strain mrt4, stronger effect = lower value",0.902
same,normalized growth,"S. cerevisiae deletion strains, locus YKL068W, stronger effect = lower value",0.999
same,normalized growth,"S. cerevisiae deletion strains, locus YKL085W, strain MDH1 (second series), stronger effect = lower value",0.999
same,normalized growth,"S. cerevisiae deletion strains, locus YKL085W, strain MDH1, stronger effect = lower value",0.999
same,normalized growth,"S. cerevisiae deletion strains, locus YKL160W, strain elf1, stronger effect = lower value",0.894 (active)
same,normalized growth,"S. cerevisiae deletion strains, locus YKR001C, strain vps1, stronger effect = lower value",0.901
same,normalized growth,"S. cerevisiae deletion strains, locus YKR026C, strain gcn3, stronger effect = lower value",0.999
same,normalized growth,"S. cerevisiae deletion strains, locus YKR091W, strain srl3, stronger effect = lower value",0.998
same,normalized growth,"S. cerevisiae deletion strains, locus YLL001W, strain dnm1, stronger effect = lower value",0.87 (active)
same,normalized growth,"S. cerevisiae deletion strains, locus YLL026W, stronger effect = lower value",0.982
same,normalized growth,"S. cerevisiae deletion strains, locus YLL041C, strain sdh2, stronger effect = lower value",0.991
same,normalized growth,"S. cerevisiae deletion strains, locus YLR027C, strain aat2, stronger effect = lower value",0.911 (active)
same,normalized growth,"S. cerevisiae deletion strains, locus YLR039C, strain RIC1, stronger effect = lower value",1.09
same,normalized growth,"S. cerevisiae deletion strains, locus YLR058C, strain SHM2, stronger effect = lower value",0.987
same,normalized growth,"S. cerevisiae deletion strains, locus YLR102C, strain apc9, stronger effect = lower value",1.01
same,normalized growth,"S. cerevisiae deletion strains, locus YLR113W, strain HOG1, stronger effect = lower value",1.09
same,normalized growth,"S. cerevisiae deletion strains, locus YLR221C, strain rsa3, stronger effect = lower value",0.873 (active)
same,normalized growth,"S. cerevisiae deletion strains, locus YLR258W, strain gsy2, stronger effect = lower value",0.87 (active)
same,normalized growth,"S. cerevisiae deletion strains, locus YLR262C, strain YPT6 (second series), stronger effect = lower value",0.948
same,normalized growth,"S. cerevisiae deletion strains, locus YLR262C, strain YPT6, stronger effect = lower value",1.06
same,normalized growth,"S. cerevisiae deletion strains, locus YLR268W, strain sec22, stronger effect = lower value",0.97
same,normalized growth,"S. cerevisiae deletion strains, locus YLR320W, strain mms22, stronger effect = lower value",0.752 (active)
same,normalized growth,"S. cerevisiae deletion strains, locus YLR342W, strain FKS1, stronger effect = lower value",1.01
same,normalized growth,"S. cerevisiae deletion strains, locus YLR357W, strain rsc2, stronger effect = lower value",1.16 [resistant] (active)
same,normalized growth,"S. cerevisiae deletion strains, locus YLR370C, strain arc18, stronger effect = lower value",0.982
same,normalized growth,"S. cerevisiae deletion strains, locus YLR371W, strain rom2, stronger effect = lower value",0.947
same,normalized growth,"S. cerevisiae deletion strains, locus YLR384C, strain iki3, stronger effect = lower value",0.986
same,normalized growth,"S. cerevisiae deletion strains, locus YLR418C, strain cdc73, stronger effect = lower value",0.918
same,normalized growth,"S. cerevisiae deletion strains, locus YML016C, strain PPZ1, stronger effect = lower value",0.991
same,normalized growth,"S. cerevisiae deletion strains, locus YML032C, strain rad52, stronger effect = lower value",0.737 (active)
same,normalized growth,"S. cerevisiae deletion strains, locus YML120C, strain ndi1, stronger effect = lower value",0.844 (active)
same,normalized growth,"S. cerevisiae deletion strains, locus YML124C, strain tub3, stronger effect = lower value",1
same,normalized growth,"S. cerevisiae deletion strains, locus YMR058W, strain fet3, stronger effect = lower value",0.941
same,normalized growth,"S. cerevisiae deletion strains, locus YMR078C, strain ctf18, stronger effect = lower value",0.977
same,normalized growth,"S. cerevisiae deletion strains, locus YMR125W, strain sto1, stronger effect = lower value",1.02
same,normalized growth,"S. cerevisiae deletion strains, locus YMR129W, stronger effect = lower value",0.971
same,normalized growth,"S. cerevisiae deletion strains, locus YMR205C, strain PFK2, stronger effect = lower value",0.993
same,normalized growth,"S. cerevisiae deletion strains, locus YMR223W, strain ubp8, stronger effect = lower value",0.937
same,normalized growth,"S. cerevisiae deletion strains, locus YMR231W, strain pep5, stronger effect = lower value",0.98
same,normalized growth,"S. cerevisiae deletion strains, locus YMR263W, strain SAP30, stronger effect = lower value",0.976
same,normalized growth,"S. cerevisiae deletion strains, locus YMR307W, strain GAS1, stronger effect = lower value",1.09
same,normalized growth,"S. cerevisiae deletion strains, locus YNL067W, strain RPL9B, stronger effect = lower value",0.977
same,normalized growth,"S. cerevisiae deletion strains, locus YNL071W, strain lat1, stronger effect = lower value",0.913 (active)
same,normalized growth,"S. cerevisiae deletion strains, locus YNL128W, strain TEP1, stronger effect = lower value",0.871
same,normalized growth,"S. cerevisiae deletion strains, locus YNL183C, strain NPR1, stronger effect = lower value",0.977
same,normalized growth,"S. cerevisiae deletion strains, locus YNL209W, strain ssb2, stronger effect = lower value",0.919 (active)
same,normalized growth,"S. cerevisiae deletion strains, locus YNL233W, strain BNI4, stronger effect = lower value",0.982
same,normalized growth,"S. cerevisiae deletion strains, locus YNL248C, strain rpa49, stronger effect = lower value",0.458 (active)
same,normalized growth,"S. cerevisiae deletion strains, locus YNL250W, strain rad50, stronger effect = lower value",0.856 (active)
same,normalized growth,"S. cerevisiae deletion strains, locus YNL271C, strain bni1, stronger effect = lower value",0.956
same,normalized growth,"S. cerevisiae deletion strains, locus YNL298W, strain CLA4, stronger effect = lower value",0.954
same,normalized growth,"S. cerevisiae deletion strains, locus YNL307C, strain MCK1, stronger effect = lower value",1.01
same,normalized growth,"S. cerevisiae deletion strains, locus YNL322C, strain KRE1 (second series), stronger effect = lower value",0.793 (active)
same,normalized growth,"S. cerevisiae deletion strains, locus YNR049C, strain mso1, stronger effect = lower value",1.02
same,normalized growth,"S. cerevisiae deletion strains, locus YNR052C, strain pop2, stronger effect = lower value",0.925
same,normalized growth,"S. cerevisiae deletion strains, locus YOL012C, strain htz1",0.781
same,normalized growth,"S. cerevisiae deletion strains, locus YOL147C, strain pex11, stronger effect = lower value",0.981
same,normalized growth,"S. cerevisiae deletion strains, locus YOR001W, strain rrp6, stronger effect = lower value",0.732 (active)
same,normalized growth,"S. cerevisiae deletion strains, locus YOR061W, strain CKA2, stronger effect = lower value",1
same,normalized growth,"S. cerevisiae deletion strains, locus YOR069W, strain VPS5, stronger effect = lower value",0.988
same,normalized growth,"S. cerevisiae deletion strains, locus YOR070C, strain gyp1, stronger effect = lower value",0.966
same,normalized growth,"S. cerevisiae deletion strains, locus YOR080W, strain dia2, stronger effect = lower value",0.891 (active)
same,normalized growth,"S. cerevisiae deletion strains, locus YOR083W, strain WHI5, stronger effect = lower value",0.801 (active)
same,normalized growth,"S. cerevisiae deletion strains, locus YOR106W, strain vam3, stronger effect = lower value",0.755 (active)
same,normalized growth,"S. cerevisiae deletion strains, locus YOR136W, strain idh2, stronger effect = lower value",0.971
same,normalized growth,"S. cerevisiae deletion strains, locus YOR144C, strain elg1, stronger effect = lower value",0.986
same,normalized growth,"S. cerevisiae deletion strains, locus YOR184W, strain ser1, stronger effect = lower value",0.994
same,normalized growth,"S. cerevisiae deletion strains, locus YOR231W, strain MKK1, stronger effect = lower value",0.991
same,normalized growth,"S. cerevisiae deletion strains, locus YOR265W, strain rbl2, stronger effect = lower value",0.952
same,normalized growth,"S. cerevisiae deletion strains, locus YOR270C, strain vph1, stronger effect = lower value",0.814
same,normalized growth,"S. cerevisiae deletion strains, locus YOR290C, strain snf2, stronger effect = lower value",0.821 (active)
same,normalized growth,"S. cerevisiae deletion strains, locus YOR316C, strain cot1, stronger effect = lower value",0.981
same,normalized growth,"S. cerevisiae deletion strains, locus YPL051W, strain arl3, stronger effect = lower value",0.863 (active)
same,normalized growth,"S. cerevisiae deletion strains, locus YPL078C, strain atp4, stronger effect = lower value",0.858 (active)
same,normalized growth,"S. cerevisiae deletion strains, locus YPL106C, strain sse1, stronger effect = lower value",0.748 (active)
same,normalized growth,"S. cerevisiae deletion strains, locus YPL240C, strain hsp82, stronger effect = lower value",0.965
same,normalized growth,"S. cerevisiae deletion strains, locus YPL241C, strain CIN2, stronger effect = lower value",0.997
same,normalized growth,"S. cerevisiae deletion strains, locus YPL256C, strain CLN2, stronger effect = lower value",1.06
same,normalized growth,"S. cerevisiae deletion strains, locus YPR119W, strain clb2, stronger effect = lower value",0.99
same,normalized growth,"S. cerevisiae deletion strains, locus YPR141C, strain kar3, stronger effect = lower value",1
same,normalized growth,"S. cerevisiae deletion strains, locus YPR163C, strain tif3, stronger effect = lower value",0.884 (active)
same,normalized growth,"S. cerevisiae deletion strains, locus YPR167C, strain met16, stronger effect = lower value",0.97
same,normalized growth,"S. cerevisiae deletion strains, strain wtn01, stronger effect = lower value",0.969
same,normalized growth,"S. cerevisiae strains, strain wild type, stronger effect = lower value",1.02
